Screens deposited in PubChem BioAssay by National Center for Advancing Translational Sciences (NCATS).
AT treatment: qHTS Assay for Identifying a Potential Treatment of Ataxia-Telangiectasia; Potency, µM (top dose mostly 57.5 µM), most hits filed as activators; F2112 A-T fibroblasts, KAP-1 phosphorylation AlphaLISA; neocarzinostatin DNA damage 30 min before lysis; actives 0.19% (n = 320,000); AID 485349, 2010; note: nearly all actives have a fitted effect of over 45% in size
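ATM-like activity read as KAP-1 phosphorylation via AlphaLISA donor/acceptor antibody pairs after lysis and 6 hr at 25C. Cells were ATM-null patient fibroblasts (F2112, hTERT), dosed 60 min, then exposed to the DSB inducer NCS for 30 min.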
TRPV1 agonist: HTS Assay for Compounds that Act as Agonists of the Vanilloid Receptor 1; activation, % at 8.33 µM; Transient receptor potential cation channel subfamily V member 1 (Homo sapiens), Q8NER1; AID 540275, 2011; TRPV1-expressing cells, Fluo-8 calcium influx, agonist mode; actives 0.19% (n = 320,000); in the data active = activation above about 80%; inconclusive = between about 30% and that limit
Target sequence (Q8NER1 whole entry, looked up): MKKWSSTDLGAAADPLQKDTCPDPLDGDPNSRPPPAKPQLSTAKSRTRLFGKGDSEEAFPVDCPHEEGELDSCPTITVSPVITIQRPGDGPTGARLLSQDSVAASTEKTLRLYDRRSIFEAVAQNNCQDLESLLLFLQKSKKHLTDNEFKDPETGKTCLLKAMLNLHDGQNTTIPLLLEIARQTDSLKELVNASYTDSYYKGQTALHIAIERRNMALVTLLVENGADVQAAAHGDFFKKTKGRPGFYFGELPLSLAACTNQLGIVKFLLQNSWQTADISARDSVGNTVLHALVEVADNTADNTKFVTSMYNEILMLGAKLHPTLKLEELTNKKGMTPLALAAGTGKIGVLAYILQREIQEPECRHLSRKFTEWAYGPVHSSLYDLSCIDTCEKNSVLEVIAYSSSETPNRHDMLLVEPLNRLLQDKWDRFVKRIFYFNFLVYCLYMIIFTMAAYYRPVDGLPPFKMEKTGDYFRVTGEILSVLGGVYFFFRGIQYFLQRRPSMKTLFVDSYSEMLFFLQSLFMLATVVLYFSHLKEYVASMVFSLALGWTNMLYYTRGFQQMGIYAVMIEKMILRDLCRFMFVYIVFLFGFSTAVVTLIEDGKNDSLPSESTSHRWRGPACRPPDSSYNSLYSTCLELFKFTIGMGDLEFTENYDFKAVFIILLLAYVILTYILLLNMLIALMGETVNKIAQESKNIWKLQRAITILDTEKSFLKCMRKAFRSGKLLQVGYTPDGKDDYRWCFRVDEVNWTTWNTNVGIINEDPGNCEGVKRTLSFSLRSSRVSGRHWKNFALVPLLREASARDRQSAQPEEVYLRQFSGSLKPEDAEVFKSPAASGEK
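TRPV1-expressing cells were cultured overnight at 35.5C and loaded with Fluo-8 calcium dye for 40 to 90 min at room temperature. After a 10 s baseline, compound was added and calcium influx was read kinetically for 3 min (ex 480/em 520 nm).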
TRPV1 potentiator: HTS Assay for Compounds that Act as Potentiators of the Vanilloid Receptor 1; AID 540277, 2011; Transient receptor potential cation channel subfamily V member 1 (Homo sapiens), Q8NER1; potentiation, % at 8.33 µM; actives 0.02% (n = 320,000); TRPV1-expressing cells, Fluo-8 calcium influx, capsaicin EC20 potentiation; in the data active = potentiation above about 80%; inconclusive = between about 30% and that limit
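TRPV1-expressing cells were cultured overnight at 35.5C and loaded with Fluo-8 calcium dye for 40 to 90 min at room temperature. After a 10 s baseline, compound was added and calcium influx was read kinetically for 3 min (ex 480/em 520 nm).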
TRPML1 inh: qHTS for Inhibitors of the Human Mucolipin Transient Receptor Potential 1 (TRPML1); actives 0.02% (n = 390,000); TRPML1-inducible cells, Ca2+ dye fluorescence, FDSS; hits give low values; inhibition of EC80 agonist-evoked calcium signal; AID 624415, 2012; activity change, negative = inhibition, % (concentration not given with the values); in the data active = activity change below about -50%; inconclusive = between about -30% and that limit;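 note: stimulus is agonist 54-4 at its EC80 concentration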
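Tet-induced TRPML1-DL cells loaded with Ca8 no-wash calcium dye were read kinetically on FDSS. Compound addition was followed by EC80 agonist 54-4 (4 uM final); inhibition was read over 110 s.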
RGS4 inhibitor: Inhibitors of Regulator of G Protein Signaling (RGS) 4: qHTS | Regulator of G-protein signaling 4 (Homo sapiens), P49798 | Transcreener GDP fluorescence polarization, RGS4-accelerated GTP hydrolysis | AID 504845, 2011 | Potency, µM (series often up to 114 µM), most hits filed as inhibitors | actives 0.039% (n = 390,000); note: nearly all actives have a fitted effect of over 75% in size
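MLSMR compounds (23 nl, pin-transferred) preincubated 10 min at room temperature with a 500nM (2x) first reagent, then RGS4 at 900nM (2x) plus Transcreener GDP mix added; fluorescence polarization (620/688 nm) read before and after 90 min at 30 °C.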
TRPML1 ag: qHTS for Agonists of the Human Mucolipin Transient Receptor Potential 1 (TRPML1). Mucolipin-1 (Homo sapiens), Q9GZU1. TRPML1-expressing cells, Ca2+ dye fluorescence, FDSS. activation, % (no concentration beside the values). actives 0.12% (n = 410,000). AID 624414, 2012; in the data active = activation above about 50%; inconclusive = mostly about 30% to 49%
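In this qHTS format, compounds were pin-transferred onto Ca8-dye-loaded TRPML1-DL cells induced with Tet overnight, and intracellular Ca2+ fluorescence was recorded kinetically for 110 s after a 10 s baseline. A subsequent 4uM final 54-4 (EC80) addition followed by a second 110 s read served as the antagonist phase.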
Hits are given with their value; – = inactive; ? = inconclusive; · = not tested or not shown; ! = not confirmed by another sample; [ ] = dose if it differs, or a comment. Shown are actives, neighbours in structure and some others; about 0.5% of the full set was active somewhere. Unless noted, calls come from the whole dose curve; as a rule, active = well fitted curve in the direction sought with a large enough effect; inconclusive = small, poorly fitted or top-dose-only effect, or another doubt; inactive = no such curve, though single readings can be large; an effect the other way counts as inactive or inconclusive.

SMILES | AT treatment | TRPV1 agonist | TRPV1 potentiator | TRPML1 inh | RGS4 inhibitor | TRPML1 ag
CCCNC(=O)c1ccccc1N1CCN(CCCCN2C(=O)C3CCCCN3C2=O)CC1 (stereo unspecified) | – | – | – | – | – | –
CC(C)(C)c1cc(CCC(=O)NCc2ccncc2)cc(C(C)(C)C)c1O | – | 91.3 | – | – | – | –
Clc1ccc(-c2nc3sccn3c2/C=N/OCc2ccc(Cl)c(Cl)c2)cc1 | · | · | · | · | 3µM | ·
CC(C)(C)c1ccc(NC(=S)NCc2cccnc2)cc1 | – | 86.4 | – | – | – | –
CCOC(=O)Cc1csc(NC(=O)CSc2nnc(C(C)C)n2C)n1 | 0.71µM | – | – | – | – | –
Cc1ncoc1C(=O)NC1CC(C)(C)Cc2c1cnn2-c1ccc(F)cc1 (stereo unspecified) | – | 84.5 | – | – | – | –
CC(C)c1ccc(NC(=O)C(c2ccccc2)N(C)C(=O)c2cnccn2)cc1 (stereo unspecified) | – | – | – | – | – | –
Cn1cc(CNCCCn2ncc3ccccc32)c(-c2ccccc2F)n1 | – | – | – | – | – | –
C#CCNC(=O)C[C@@H]1C[C@@]2(C(=O)OCC)CCC=C2N(Cc2cccc3ccccc23)C1=O | · | · | · | · | · | –
CCCS(=O)(=O)N1CCC(C(=O)N2CCOCC2)CC1 | – | – | – | – | – | –
CCCn1cnc2c1c(=O)n(CCCCC(C)=O)c(=O)n2C | · | · | · | · | 24µM! | ·
Cc1ccc(S(=O)(=O)N2C[C@H]3C(=O)C[C@@H](c4ccccc4)N(S(=O)(=O)c4cccc(C)c4)[C@H]3C[C@H]2c2ccccc2)cc1 | · | · | · | – | · | –
Cc1ccc([N+](=O)[O-])c(C(=O)N/N=C/c2cccs2)c1 | – | 83.0 | – | – | – | –
Cc1ccc(C(C)C)c(OCCN2CCc3ccccc3C2)c1 | 35.5µM | – | – | – | – | –
COc1ccc(C(=O)Nc2ccc(S(=O)(=O)N3CCOCC3)cc2)cc1 | · | · | · | – | – | –
CC(C)c1ccc(-c2cc(C(=O)N3CCOCC3)c3cc(Br)ccc3n2)cc1 | 4.5µM | – | – | – | – | –
COc1ccc(OC)c(CC(=O)NC(c2ccccc2)c2ccccc2)c1 | – | – | – | – | – | –
COc1ccc(OC)c2c1CCC1(C2)NC(=O)NC1=O (stereo unspecified) | · | · | · | · | · | –
COCCN(C(=O)CSc1nnc(C)n1Cc1ccccc1)c1c(N)n(CC(C)C)c(=O)[nH]c1=O | – | – | – | – | – | –
CC(C)C(=O)NC(=S)Nc1ccccc1C(=O)NC1CCCCC1 | – | – | – | – | – | –
O=C(CCc1ccc(O)cc1)c1c(O)cc(O)cc1O | 28µM | – | – | – | 19µM! | –
COc1ccccc1N1CCN(CCN2C(=O)CC(=C3c4ccccc4-c4ccccc43)C2=O)CC1 | · | · | · | – | – | –
CC(Nc1nc(-c2ccc(Cl)cc2)cs1)c1nc2cc(Cl)c(N3CCCCC3)cc2n1CCOCCO (stereo unspecified) | · | · | · | – | – | –
COc1ccc(NC(=O)N2CCN3CCCCC3C2)cc1OC (stereo unspecified) | · | · | · | -51 | – | –
O=S(=O)(c1ccc(-n2cnnn2)cc1)N1CCN(c2ccccc2F)CC1 | – | – | – | – | – | –
SMILES | AT treatment | TRPV1 agonist | TRPV1 potentiator | TRPML1 inh | RGS4 inhibitor | TRPML1 ag
COC(=O)C1=C(C)NC(C)=C(C(=O)OCCSc2ccccc2)C1C (stereo unspecified) | · | · | · | · | 38µM | ·
CN1CCN(S(=O)(=O)c2ccc(N(C)Cc3ccc(OC(F)F)cc3)c([N+](=O)[O-])c2)CC1 | – | – | – | – | – | 53
CCC(C)(C)C1CCC(NC(=O)c2ccc(S(=O)(=O)N3CCOCC3)cc2)CC1 (stereo unspecified) | – | 80.4 | – | – | – | –
CCCCNc1c2c3c(cccc3n(C)c1=O)C(=O)c1ccccc1-2 | ? | ? | – | – | – | 88.8
CCc1ccc(Nc2nnc(SC(C)C(=O)NC3CC3)s2)cc1 (stereo unspecified) | – | · | · | – | – | –
CCN(CC)S(=O)(=O)c1cc(NC(=O)c2ccc(Br)s2)ccc1C | – | 83.2 | – | – | ? | –
CC(NC(=S)Nc1ccccc1Cl)C(c1ccccc1)N1CCOCC1 (stereo unspecified) | – | – | – | – | – | 79.9
COc1ccc(NC(=O)C2(c3ccc(NC(=O)c4ccc(C)cc4)cc3)CCCC2)cc1 | – | – | – | – | – | –
COC(CNC(=O)Cn1nc(Cc2ccncc2)c2ccccc2c1=O)OC | – | – | – | – | – | –
c1ccc(-c2csc(N3CCOCC3)n2)cc1 | – | – | – | – | – | –
Cc1ccc(NC(=O)C2CCN(S(=O)(=O)c3ccc(Cl)c(C(F)(F)F)c3)CC2)nc1 | – | – | – | – | – | 69
CC[n+]1c(/C=C/N(C)c2ccccc2)oc2ccc(Cl)cc21 | – | – | – | – | ? | –
CCNC(=S)NCc1ccc(OC)c(OC)c1 | – | – | – | – | – | –
C[C@H](CO)N1C[C@H](C)[C@@H](CN(C)S(=O)(=O)c2cccc(F)c2)OCc2cnnn2CCCC1=O | · | · | · | – | · | –
COc1ccc(/C=N/Nc2nn3cnnc3c3ccccc23)cc1 | 45µM | – | – | – | – | –
O=C(c1cc(-c2ccc(Br)cc2)on1)N1CCOCC1 | – | 99 | – | – | – | –
COc1cccc(Nc2ncnc3c2cnn3-c2cccc(C)c2)c1 | – | – | – | – | – | –
CCN(CC)c1ccc2cc(-c3nc(-c4ccccc4F)no3)c(=O)oc2c1 | · | · | · | – | – | –
CSC1=NSC2=NC(=O)/C(=C/c3coc4ccccc4c3=O)C(=N)N12 | – | ? | – | – | ? | 77
CCOC(=O)c1c(-c2ccccc2)cn2ccccc12 | – | – | – | – | ? | –
CCNc1nc(Oc2ccc(Cl)cc2Cl)cc(C(F)(F)F)n1 | 32µM | – | – | – | – | –
